Laboratory results taken from PubChem BioAssay AID488835 (Broad Institute, 2010).
Among all 1,400 compounds or so, about 140 (10%) were called active.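 The calls were made as follows: active = Half-maximal inhibitory dose from the fit at or below ten times the top valid tested dose; inconclusive = Invalid fit, or flat curve showing 30 to 70% inhibition; inactive = the rest.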 Only a sample is shown. Potency and affinity values are given separately.

Each molecule was assayed against Lysine-specific demethylase 4C (Homo sapiens) (UniProt Q9H3R0) (assay: inhibition of JMJD2C H3K9me3 demethylation – biochemical, DELFIA europium, cherry-picked samples, dose response (AID 488835;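 also: signal is the H3K9me2 demethylation product detected by a dimethyl-specific antibody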)). Details: GST-JMJD2C(1-420); series mostly up to 6 µM; activity change, negative = inhibition: at the top concentration.
Lysine-specific demethylase 4C (Homo sapiens), sequence (Q9H3R0 1-420 limits assumed): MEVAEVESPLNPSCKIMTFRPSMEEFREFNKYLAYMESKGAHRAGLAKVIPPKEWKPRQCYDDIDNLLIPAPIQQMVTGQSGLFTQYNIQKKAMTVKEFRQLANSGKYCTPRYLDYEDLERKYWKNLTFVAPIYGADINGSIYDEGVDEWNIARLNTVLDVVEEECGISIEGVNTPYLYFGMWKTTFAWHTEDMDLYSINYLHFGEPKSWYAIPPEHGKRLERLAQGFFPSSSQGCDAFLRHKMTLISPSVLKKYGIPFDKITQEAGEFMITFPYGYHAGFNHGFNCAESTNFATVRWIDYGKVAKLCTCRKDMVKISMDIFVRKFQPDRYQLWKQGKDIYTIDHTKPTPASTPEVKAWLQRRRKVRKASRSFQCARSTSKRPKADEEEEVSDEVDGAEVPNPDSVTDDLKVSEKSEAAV

Activity change, negative = inhibition, inactive:
CS(=O)(=O)N(CCc1ccccc1)CC(=O)NCc1ccc(Cl)cc1 0.000961%
O=C(Cn1c(=O)sc2ccccc21)NCc1ccco1 5.44%
COc1ccccc1Nc1ncnc2ccccc12 7.2%
Cc1ccc(NC(=O)CSc2cccc[n+]2[O-])c([N+](=O)[O-])c1 2.02%
Cc1cc(C)cc(C(=O)N2CCC(C(N)=O)CC2)c1 3.06%
O=C(/C=C/c1ccc2c(c1)OCO2)NCCS(=O)(=O)N1CCN(c2ccc(F)cc2)CC1 -1.44%
O=C(N/N=C/c1ccccc1)c1c(O)c2ccccc2[nH]c1=O 7.7%
COc1ccc(NC(=O)O/N=C/c2ccccc2)cc1 1.47%
CC(C)Cn1c(N)c(C(=O)COC(=O)c2c(O)c(Cl)cc(Cl)c2Cl)c(=O)n(C)c1=O 13.9%
CC(=O)C[C@@H](O)CC(=O)[C@H]1OC(=O)CCCCCc2ccccc21 15.1%
Cn1c(=N)n(CC(O)c2ccccc2)c2ccccc21 (stereo not given) 22.9%
COc1cccc(NC(=O)COC(=O)c2ccc(S(=O)(=O)NCc3ccco3)cc2)c1 -4.04%
CSCCC(NS(=O)(=O)c1ccc(Cl)cc1)C(=O)O (stereo not given) 5.12%
O=C(CSc1nc2ccccc2c(=O)n1Cc1ccc(C(=O)NC2CC2)cc1)NCc1ccco1 -1.55%
Cc1nnc(SCc2nc3ccccc3[nH]2)s1 8.43%
CCCC(=O)Nc1nc2c(c(=O)[nH]1)CCCC2 -0.233%
COc1ccc(C(=O)N2CCC(C(=O)NCc3ccccn3)CC2)cc1 3.25%
COc1ccc(N=Cc2cccc(C)c2O)cc1Cl -0.494%
O=C(NC(=S)Nc1ccccn1)c1ccc([N+](=O)[O-])cc1 9.17%
CN(C)c1ccc(C2Nc3ccccc3C(=O)N2CCN2CCNC2=O)cc1 (stereo not given) -1.83%
COc1ccc(/C=C2\Sc3ccc(C(=O)N4CCCC4)cc3N(C)C2=O)cc1OC -8.78%
Cc1ccc(NC(=O)CSc2nc3c(c(=O)[nH]2)CN(Cc2ccc(F)cc2)CC3)cc1C -5.7%
CC(=O)c1ccc(O[C@@H]2O[C@H](CO)[C@@H](O)[C@H](O)[C@H]2O)cc1 13.2%
O=c1cc(-c2ccc(O)c(O)c2)oc2c(C3O[C@H](CO)[C@@H](O)[C@H](O)[C@H]3O)c(O)cc(O)c12 (stereo not given in full) -63.3%
CC(C)n1cnc2c(NCc3ccccc3)nc(NCc3ccccc3)nc21 -3.21%
Cn1nnc(NC(=O)CSc2ccc(Cl)cc2)n1 -1.87%
Cc1cccn2c(=O)c(/C=N/O)c(N3CCCC3)nc12 7.05%
Cc1ccc(NC(=O)CSc2ncc(S(=O)(=O)c3ccccc3)c(=O)[nH]2)cc1C 7.83%
Cc1cc(C)nc(NCc2ccc(Cl)cc2)n1 -2.03%
Cn1c(=O)[nH]c(=O)c2c1nc(N1CCOCC1)n2CCc1ccccc1 -7%
COc1ccc(NC(=O)N(C)C[C@H]2Oc3c(NC(=O)C4CC4)cccc3C(=O)N([C@H](C)CO)C[C@@H]2C)cc1 4.36%
Cc1occc1-c1nnc(SCC(=O)c2cc3ccccc3oc2=O)o1 -0.848%
Cc1ccc(CCNC(=O)C23C[C@H]4C[C@@H](C2)CC(n2nnc(C)n2)(C4)C3)cc1 5.08%
CCOC(=O)c1oc2ccccc2c1COC(=O)C(C)NC(=O)c1ccco1 (stereo not given) -4.12%
COc1ccccc1-n1c(SCC(=O)N2CCCC2)nc2cccnc21 2.93%
COc1cc(/C=N/N2CCN(c3ccccc3OC)CC2)ccc1O 4.01%
CCCn1nnnc1SCC(=O)NCc1ccc(OC)cc1 7.3%
CCOC(=O)c1[nH]c(CSc2nnnn2-c2ccccc2C)c(C(=O)OCC)c1C 1.98%
CCN(C[C@H]1N[C@@](C)(C(=O)OC)[C@H]2C(=O)N(Cc3ccccc3)C(=O)[C@@H]12)C(=O)Nc1ccc(Cl)cc1 2.49%
CCC(C)[C@H](NC(=O)NCc1ccccc1Cl)C(=O)O (stereo not given in full) -2.17%
O=C(NC1(O)C(=O)c2ccccc2C1=O)c1c(Cl)cccc1Cl 6.07%
CCC(=O)Nc1ccc(NC(=O)Cc2ccccc2)cn1 -1.91% [at 1.6 µM]
O=C(Cc1ccccc1)NNC(=O)c1cccs1 5.46%
C#CCOCCOCCOCCNc1nc(N2CCN(C(=O)[C@H](CCC(=O)O)n3cc([C@@H](N)CCCCN)nn3)CC2)nc(N2CCN(C(=O)[C@H](CCC(=O)O)n3cc([C@@H](N)CCCCN)nn3)CC2)n1 -1.73%
Cc1sc2ncnc(OCC(=O)N3CCN(S(=O)(=O)c4ccc(Cl)cc4)CC3)c2c1C 4.3%
Cc1onc(-c2c(F)cccc2Cl)c1C(=O)NC1CC1 -4.82%
COC(=O)c1ccc(-c2sc3nc(N4CCOCC4)c4c(c3c2N)CC(C)(C)OC4)o1 5.56% [at 1.6 µM]
COc1cc(C(C(=O)NC2CCCCC2)N(Cc2cccs2)C(=O)Cc2c[nH]c3ccccc23)cc(OC)c1OC (stereo not given) 6.08%
COc1ccc(C)cc1-n1nnnc1SC/C(O)=C(\C#N)c1nc2ccccc2[nH]1 2.42%
CN1CCN(CC(=O)Nc2ccc(S(=O)(=O)N(C)C)cc2)CC1 -10.7%
CCOC(=O)c1cc2nc(Nc3ccc(OC)cc3)sc2s1 -2.53%
O=S(=O)(c1ccc2ccccc2c1)N(CC(O)COCc1ccco1)c1ccccc1 (stereo not given) 0.0161%
CCOc1cc(/C=C\c2[nH]c(=O)[nH]c(=O)c2[N+](=O)[O-])ccc1OC(C)CC (stereo not given) -8.92%
O=C(CN1C(=O)c2ccccc2C1=O)NCC1COc2ccccc2O1 (stereo not given) 0.969%
O=C(NC1CC2CCC1C2)C1COc2ccccc2O1 (stereo not given) 2.97%
COc1ccc(C2/C(=C(/O)c3ccccc3)C(=O)C(=O)N2CCN2CCOCC2)c(OC)c1 (stereo not given) 5.45%
COc1ccc(NC(=O)c2cccc(N3C(=O)C4CC=C(C)CC4C3=O)c2)c(OC)c1 (stereo not given) 6.73%
O=[N+]([O-])c1ccccc1N/N=C\c1ccccc1Cl -1.36%
CCC(=O)Nc1ccccc1Nc1cc(C#N)c(C#N)cc1[N+](=O)[O-] 2.52%
Fc1cccc(/C=N/Nc2nc3ccccc3[nH]2)c1 2.18%
COc1cccc(/C=N/NC(=O)CNC(=O)c2cccs2)c1O -7.57%
O=C(O)CSc1nnc(COc2cccc3cccnc23)n1-c1cccc(C(F)(F)F)c1 -0.453%
CCCCN(C)C(=O)CCC(=O)NNc1nc2ccccc2c2nc(C)nn12 -5.21%
CCCCOC(=O)Cn1cnc2ccc(Br)cc2c1=O 3.8%
CCc1ccc2oc(=O)cc(CN3CCOCC3)c2c1 5.79%
